Only a sample is shown.
CYP2C9 activ: human CYP2C9 activators, primary screen, biochemical, luminescence; activation factor at 5 µM; AID 1024, 2008; 96,000 compounds, 1.4% hits; Cytochrome P450 2C9 (Homo sapiens), P11712; recombinant CYP2C9, luciferin-H conversion; hits give high values; factor 1 = untreated enzyme, 0 = blocked;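 active = activation factor of 2 or more for CYP2C9 at a 5 µM dose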;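 also: 0 = sulfaphenazole-blocked wells and 1 = vehicle-only wells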
Target sequence (P11712 whole entry, looked up): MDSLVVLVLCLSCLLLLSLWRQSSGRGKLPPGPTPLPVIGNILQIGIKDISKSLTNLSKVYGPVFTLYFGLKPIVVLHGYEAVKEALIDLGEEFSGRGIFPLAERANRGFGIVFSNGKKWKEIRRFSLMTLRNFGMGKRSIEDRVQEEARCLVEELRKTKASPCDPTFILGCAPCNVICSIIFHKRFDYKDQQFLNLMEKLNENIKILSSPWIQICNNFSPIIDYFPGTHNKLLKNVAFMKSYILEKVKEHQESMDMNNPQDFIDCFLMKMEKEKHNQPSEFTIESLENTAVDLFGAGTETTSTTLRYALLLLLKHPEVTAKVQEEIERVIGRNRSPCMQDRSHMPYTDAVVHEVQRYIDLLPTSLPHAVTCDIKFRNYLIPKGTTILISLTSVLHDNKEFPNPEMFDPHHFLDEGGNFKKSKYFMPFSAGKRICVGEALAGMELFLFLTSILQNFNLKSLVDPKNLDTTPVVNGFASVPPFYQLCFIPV
CYP2C9 inh: blockers of cytochrome P450 2C9 activity – biochemical, luminescence, ADME assay, primary screen; P11712; CYP2C9 Supersomes, luciferin-H conversion; inhibition, % at 5 µM; 96,000 compounds, 20% hits;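 active = blocking of liver enzyme CYP2C9 beyond about 50% at 5 µM, limit read from the data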
CYP2C19 act: human CYP2C19 activators, primary screen, biochemical, luminescence. recombinant CYP2C19, luciferin-H EGE luminescence; hits give high values; 0 = fully inhibited enzyme, 1 = untreated enzyme. activation factor at 5 µM. 96,000 tested, under 10 active. AID 1025, 2008;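 active = activation factor of at least 2 at 5 µM in the primary screen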;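 also: 0 = wells with 2.5 mM tranylcypromine and 1 = vehicle-only wells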
CYP2C19 inh: blockers of cytochrome P450 2C19 activity – biochemical, luminescence, ADME assay, primary screen; P33261; CYP2C19 Supersomes, luciferin-H EGE luminescence, 30 min; inhibition, % at 5 µM; 96,000 compounds, 21% hits;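 active = CYP2C19 inhibition above a set limit at 5 µM in the primary screen, cut at about 50% in these data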;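 also: plate controls were negative control wells for no effect and 2.5 mM tranylcypromine positive control for full effect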
PostGolgi yeast: phenotypic screen on post-Golgi transport, primary screen. post-Golgi transport phenotypic cell assay. inhibition, % at 10 µM. 98,000 compounds, 0.9% hits;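 also: yeast cells grown in 1536-well plates; yeast grown about 18 h at 30C before absorbance read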
PostGolgi ctrl: growth inhibition of yeast control strain, primary screen, counter-screen for post-Golgi transport modulator project; efflux-deficient yeast background strain, growth absorbance A615, 16 h; inhibition, % at 10 µM; 98,000 compounds, 5% hits
* hit, by the source's call; . = not tested or not shown. Rule as the data show it, unless noted: active = inhibition above about 30%; inactive = the rest.

SMILES | CYP2C9 activ | CYP2C9 inh | CYP2C19 act | CYP2C19 inh | PostGolgi yeast | PostGolgi ctrl
CN1CCC(OC(=O)C2c3ccccc3Oc3ccccc32)CC1 | 0.9 | 11 | 0.7 | 25 | -38 | 11
O=C(Cn1cc(C(=O)c2ccccc2F)c2ccccc21)NCc1ccco1 | 0.7 | 26 | 0.9 | 12 | -4 | 3
CCOC(=O)CNC(=O)CSP(=S)(OCC)OCC | 0.3 | 70* | 0 | 96* | 0 | 3
CCCCCCOc1ccc(CN2CCN(CC)CC2)cc1 | 0.9 | 11 | 0.6 | 40 | 13 | 11
Cn1c(=O)cc(OCCCC(=O)N2CCC3(CC2)OCCO3)c2ccccc21 | 1 | 0 | 0.9 | 8 | 6 | 1
CCC(=NCCCN(C)C)c1c(O)n(-c2ccc(OC)cc2)c(=O)[nH]c1=O | 1.1 | -9 | 1.2 | -18 | 5 | -9
O=C(Nc1ccc(Cl)cc1)Nc1nccs1 | 0.7 | 25 | 1 | 4 | 3 | 11
O=C(c1ccc2c(c1)OCO2)N1CCC2(CC1)OCCO2 | 1 | -5 | 0.1 | 88* | 0 | 5
CCCCn1c(O)c(C(C)=Nc2ccc(C(=O)O)cc2)c(=O)[nH]c1=O | 1 | -1 | 1 | 1 | 1 | -1
Cc1oc(-c2cccs2)nc1CSCC(=O)N1CCC2(CC1)OCCO2 | 1.1 | -14 | 0.6 | 44 | -3 | 17
CP(C)(=O)CCC(=O)O | 1.2 | -21 | 1.2 | -17 | -1 | -4
COc1ccc(C=C2C(=O)N(C)C(=O)N(C)C2=O)cc1CSc1ccccn1 | 0.8 | 25 | 0.4 | 58* | -5 | 12
Nc1ccccc1C(=O)OCCOc1ccccc1 | 0.3 | 74* | 0.1 | 92* | 3 | 6
COc1ccccc1-n1c(O)c(C=NCCN2CCNCC2)c(=O)[nH]c1=O | 0.4 | 58* | 0.7 | 35 | -21 | 26
Cn1cccc1CNCCc1ccccc1F | 1 | -1 | 0.7 | 34 | -8 | 26
N#Cc1ccccc1Cn1cc(C(=O)c2ccco2)c2ccccc21 | 0.4 | 56* | 0.3 | 66* | -5 | 12
Cc1ccc(-c2nc3ccc(Cl)cc3n2OC(=O)N(C)C)cc1 | 1 | -4 | 1 | -1 | 8 | 5
Oc1ccc(/C=N/NP(=S)(c2ccccc2)c2ccccc2)c(O)c1O | 0 | 96* | 0.2 | 83* | -5 | 5
Cn1c(O)c(C=NCCN2CCN(C(=O)c3ccccc3)CC2)c(=O)n(C)c1=O | 1.2 | -19 | 1.1 | -13 | 6 | 10
CCOC(=O)C1=C(N)Oc2cc(C)oc(=O)c2C12C(=O)N1c3c(cccc32)C(C)=CC1(C)C (stereo not drawn) | 0.8 | 16 | 0.5 | 53* | 7 | 17
CCC(=NCc1cc(OC)cc(OC)c1)c1c(O)n(C)c(=O)n(C)c1=O | 0.2 | 81* | 0.7 | 29 | 0 | 4
O=C1Nc2ccccc2/C1=C/c1cnc[nH]1 | 0.1 | 92* | 0 | 99* | 10 | 10
CN(C)P1(N(C)C)=NC(C(F)(F)F)=NC(C(F)(F)F)=N1 | 1.2 | -20 | 0.9 | 15 | -1 | 2
COc1ccc(OP(=O)(Nc2ccccc2)Nc2ccccc2)cc1 | 0.3 | 69* | 0.2 | 83* | -3 | 1
CCOc1cc(C(=O)N2CCC3(CC2)OCCO3)cc(OCC)c1OCC | 0.9 | 14 | 0.7 | 25 | 5 | 1
O=c1[nH]c(=O)n(Cc2ccc(F)cc2)c(O)c1C=NCCCO | 1.1 | -6 | 1 | -3 | 2 | -2
CN(C)C1(CNC(=O)c2ccc(Cl)c(S(=O)(=O)NCc3ccco3)c2)CCCCC1 | 0.8 | 22 | 1.1 | -8 | 5 | 2

Compound activity (PubChem)
